From ChEMBL document CHEMBL3988442, “University of Dundee, Small-Polar-MMV Screening Library” (2021)
For some of these results: Results with a measured potency or affinity are listed apart.

Legend:
Design in all cases: scale not given: direction of the effect not stated beside the values
[1] = target: Protein translocase subunit SecA (Escherichia coli (strain K12)) (UniProt P10408); test: Assay to Identify E. coli SecA ATPase Inhibitors; assay type: functional; conditions: 30 µM
[2] = target: T1, Ubiquitin-activating enzyme e1, putative (Leishmania donovani (strain BPK282A1)) (UniProt E9BSI1); test: Leishmania donovani Ubiquitin Activating Enzyme (LdE1); assay type: functional; conditions: 30 µM
T1 sequence (whole entry): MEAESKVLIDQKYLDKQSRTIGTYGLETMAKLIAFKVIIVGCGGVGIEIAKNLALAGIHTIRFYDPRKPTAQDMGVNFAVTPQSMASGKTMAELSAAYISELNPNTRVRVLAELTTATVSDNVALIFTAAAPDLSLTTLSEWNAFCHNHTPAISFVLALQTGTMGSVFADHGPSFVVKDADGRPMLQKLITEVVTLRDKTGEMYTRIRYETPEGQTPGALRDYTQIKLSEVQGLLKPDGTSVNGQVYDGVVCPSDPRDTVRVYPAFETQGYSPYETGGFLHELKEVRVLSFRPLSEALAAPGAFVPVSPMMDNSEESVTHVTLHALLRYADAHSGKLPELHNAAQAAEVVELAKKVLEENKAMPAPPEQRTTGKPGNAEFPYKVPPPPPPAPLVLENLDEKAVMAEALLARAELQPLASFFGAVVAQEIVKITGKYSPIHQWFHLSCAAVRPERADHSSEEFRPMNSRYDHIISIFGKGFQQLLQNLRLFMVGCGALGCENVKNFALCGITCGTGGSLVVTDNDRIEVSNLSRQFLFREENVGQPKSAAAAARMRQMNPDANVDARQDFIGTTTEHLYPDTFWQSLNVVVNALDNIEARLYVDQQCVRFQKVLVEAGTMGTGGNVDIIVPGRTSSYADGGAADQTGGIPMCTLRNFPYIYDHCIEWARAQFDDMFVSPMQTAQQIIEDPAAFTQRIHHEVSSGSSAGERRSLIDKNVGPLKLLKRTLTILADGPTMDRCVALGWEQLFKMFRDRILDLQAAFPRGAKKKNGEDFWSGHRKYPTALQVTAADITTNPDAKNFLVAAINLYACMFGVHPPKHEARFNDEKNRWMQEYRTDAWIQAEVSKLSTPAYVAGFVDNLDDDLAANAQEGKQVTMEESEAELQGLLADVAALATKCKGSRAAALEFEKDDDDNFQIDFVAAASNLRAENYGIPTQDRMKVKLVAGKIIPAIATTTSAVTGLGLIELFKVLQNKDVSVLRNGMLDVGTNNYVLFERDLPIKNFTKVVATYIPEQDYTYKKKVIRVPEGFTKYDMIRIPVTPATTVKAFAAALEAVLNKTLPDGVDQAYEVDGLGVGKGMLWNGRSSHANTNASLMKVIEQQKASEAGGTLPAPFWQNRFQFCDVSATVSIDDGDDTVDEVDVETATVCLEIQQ

[3] = target: AMP-activated protein kinase, AMPK (Homo sapiens) (UniProt P54646+O43741+P54619+Q9UGJ0+Q9Y478+Q13131+Q9UGI9); test: AMP-dependent Kinase enzyme assay. An in vitro enzyme assay that detects ADP turnover that is directly proportional to AMPK activity. This uses naive AMPK that is activated during the assay with MK-8722; assay type: functional; conditions: 30 µM
[4] = target: Sialic acid-binding Ig-like lectin 9 (Homo sapiens) (UniProt Q9Y336); test: Hs-Siglec9 ALPHAscreen SOP 20170721; conditions: 10 µM
Sialic acid-binding Ig-like lectin 9 (Homo sapiens), sequence (Q9Y336 whole entry): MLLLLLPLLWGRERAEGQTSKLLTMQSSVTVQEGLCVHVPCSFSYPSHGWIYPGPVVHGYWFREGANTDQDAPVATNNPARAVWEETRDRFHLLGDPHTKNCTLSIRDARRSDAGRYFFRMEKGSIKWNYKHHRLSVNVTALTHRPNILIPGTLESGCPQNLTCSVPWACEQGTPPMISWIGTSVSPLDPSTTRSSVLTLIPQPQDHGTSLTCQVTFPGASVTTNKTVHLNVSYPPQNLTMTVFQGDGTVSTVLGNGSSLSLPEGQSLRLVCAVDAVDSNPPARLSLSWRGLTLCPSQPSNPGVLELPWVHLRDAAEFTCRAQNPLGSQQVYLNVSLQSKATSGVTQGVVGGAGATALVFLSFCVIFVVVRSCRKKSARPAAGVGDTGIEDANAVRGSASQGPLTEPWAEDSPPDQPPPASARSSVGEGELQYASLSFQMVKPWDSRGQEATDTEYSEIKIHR

[5] = system: Trypanosoma cruzi; test: Trypanosoma cruzi phosphomannomutase and mannose-1-phosphate guanylyltransferase assay; assay type: functional; conditions: 10 µM
[6] = target: T2, Arginase-2, mitochondrial (Homo sapiens) (UniProt P78540); test: in vitro enzyme assay to detect the production of urea directly proportional to the activity of Arginase II; assay type: functional; conditions: 33.3 µM; further: in the data most compounds retested in dose-response had high values
T2 sequence (whole entry): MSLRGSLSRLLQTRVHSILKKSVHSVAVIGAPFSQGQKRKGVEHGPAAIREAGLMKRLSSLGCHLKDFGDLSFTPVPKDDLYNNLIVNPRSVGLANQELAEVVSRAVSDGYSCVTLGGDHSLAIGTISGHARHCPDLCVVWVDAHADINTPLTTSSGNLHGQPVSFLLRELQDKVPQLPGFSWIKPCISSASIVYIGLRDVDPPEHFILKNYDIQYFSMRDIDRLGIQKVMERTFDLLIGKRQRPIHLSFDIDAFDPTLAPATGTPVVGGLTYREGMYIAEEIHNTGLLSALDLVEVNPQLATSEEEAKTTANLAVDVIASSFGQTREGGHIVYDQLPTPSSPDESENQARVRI

[7] = target: T3, Proteasome subunit beta (Trypanosoma cruzi) (UniProt O96673); test: Trypanosoma cruzi proteasome chymotrypsin-like activity (TcProtChymo) assay.; further: in the data most compounds retested in dose-response had high values; assay type: functional; conditions: 9.37 µM
T3 sequence (whole entry): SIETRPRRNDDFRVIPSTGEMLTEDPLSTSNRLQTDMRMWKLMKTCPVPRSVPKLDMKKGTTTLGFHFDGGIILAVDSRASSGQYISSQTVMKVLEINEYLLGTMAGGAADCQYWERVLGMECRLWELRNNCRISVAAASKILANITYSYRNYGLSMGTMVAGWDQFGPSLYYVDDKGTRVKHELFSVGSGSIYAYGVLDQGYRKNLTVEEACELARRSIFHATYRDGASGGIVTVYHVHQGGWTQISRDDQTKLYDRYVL

[8] = species on record: Homo sapiens; test: To identify inhibition of the IFN signalling (Jak-Stat) pathway via expression of an eGFP reporter gene under the control of an IFN-stimulated response element (ISRE) containing MxA promoter.; assay type: functional; conditions: 30 µM
[9] = target: T4, Tyrosyl-tRNA synthetase, putative (Trypanosoma cruzi (strain CL Brener)) (UniProt Q4DSP6); test: Trypanosoma cruzi tyrosyl tRNA synthetase (TcYRS) _High Tyrosine SOP; assay type: functional; conditions: 30 µM; further: in the data most compounds retested in dose-response had high values
T4 sequence (whole entry): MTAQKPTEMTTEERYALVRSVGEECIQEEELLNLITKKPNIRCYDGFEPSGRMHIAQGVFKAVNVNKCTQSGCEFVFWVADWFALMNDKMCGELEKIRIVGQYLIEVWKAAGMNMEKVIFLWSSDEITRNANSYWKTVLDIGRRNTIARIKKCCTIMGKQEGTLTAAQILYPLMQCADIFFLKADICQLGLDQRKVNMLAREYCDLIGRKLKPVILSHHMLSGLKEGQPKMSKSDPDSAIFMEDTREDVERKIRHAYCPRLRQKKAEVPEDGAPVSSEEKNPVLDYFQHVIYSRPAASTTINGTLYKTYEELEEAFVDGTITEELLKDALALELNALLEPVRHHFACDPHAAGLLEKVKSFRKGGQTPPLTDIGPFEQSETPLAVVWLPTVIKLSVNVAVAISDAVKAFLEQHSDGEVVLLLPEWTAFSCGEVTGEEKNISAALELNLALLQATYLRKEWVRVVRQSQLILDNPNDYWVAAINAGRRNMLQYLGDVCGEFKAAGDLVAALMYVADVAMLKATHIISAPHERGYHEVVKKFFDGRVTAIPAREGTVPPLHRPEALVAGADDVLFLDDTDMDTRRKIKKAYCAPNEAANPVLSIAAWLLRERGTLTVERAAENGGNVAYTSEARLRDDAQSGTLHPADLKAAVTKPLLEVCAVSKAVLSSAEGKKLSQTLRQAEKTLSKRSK

[10] = target: T4, Tyrosyl-tRNA synthetase, putative (Trypanosoma cruzi (strain CL Brener)); test: Trypanosoma cruzi tyrosyl tRNA synthetase (TcYRS) SOP; assay type: functional; conditions: 30 µM
[11] = target: Chromo domain-containing protein 1 (Saccharomyces cerevisiae (strain ATCC 204508 / S288c) (Baker's yeast)) (UniProt P32657); test: ScCHD-1 Enzyme Inhibition Assay; assay type: functional; conditions: 30 µM; further: in the data most compounds retested in dose-response had high values
Chromo domain-containing protein 1 (Saccharomyces cerevisiae (strain ATCC 204508 / S288c) (Baker's yeast)), sequence (P32657 whole entry, the tested form may be a part): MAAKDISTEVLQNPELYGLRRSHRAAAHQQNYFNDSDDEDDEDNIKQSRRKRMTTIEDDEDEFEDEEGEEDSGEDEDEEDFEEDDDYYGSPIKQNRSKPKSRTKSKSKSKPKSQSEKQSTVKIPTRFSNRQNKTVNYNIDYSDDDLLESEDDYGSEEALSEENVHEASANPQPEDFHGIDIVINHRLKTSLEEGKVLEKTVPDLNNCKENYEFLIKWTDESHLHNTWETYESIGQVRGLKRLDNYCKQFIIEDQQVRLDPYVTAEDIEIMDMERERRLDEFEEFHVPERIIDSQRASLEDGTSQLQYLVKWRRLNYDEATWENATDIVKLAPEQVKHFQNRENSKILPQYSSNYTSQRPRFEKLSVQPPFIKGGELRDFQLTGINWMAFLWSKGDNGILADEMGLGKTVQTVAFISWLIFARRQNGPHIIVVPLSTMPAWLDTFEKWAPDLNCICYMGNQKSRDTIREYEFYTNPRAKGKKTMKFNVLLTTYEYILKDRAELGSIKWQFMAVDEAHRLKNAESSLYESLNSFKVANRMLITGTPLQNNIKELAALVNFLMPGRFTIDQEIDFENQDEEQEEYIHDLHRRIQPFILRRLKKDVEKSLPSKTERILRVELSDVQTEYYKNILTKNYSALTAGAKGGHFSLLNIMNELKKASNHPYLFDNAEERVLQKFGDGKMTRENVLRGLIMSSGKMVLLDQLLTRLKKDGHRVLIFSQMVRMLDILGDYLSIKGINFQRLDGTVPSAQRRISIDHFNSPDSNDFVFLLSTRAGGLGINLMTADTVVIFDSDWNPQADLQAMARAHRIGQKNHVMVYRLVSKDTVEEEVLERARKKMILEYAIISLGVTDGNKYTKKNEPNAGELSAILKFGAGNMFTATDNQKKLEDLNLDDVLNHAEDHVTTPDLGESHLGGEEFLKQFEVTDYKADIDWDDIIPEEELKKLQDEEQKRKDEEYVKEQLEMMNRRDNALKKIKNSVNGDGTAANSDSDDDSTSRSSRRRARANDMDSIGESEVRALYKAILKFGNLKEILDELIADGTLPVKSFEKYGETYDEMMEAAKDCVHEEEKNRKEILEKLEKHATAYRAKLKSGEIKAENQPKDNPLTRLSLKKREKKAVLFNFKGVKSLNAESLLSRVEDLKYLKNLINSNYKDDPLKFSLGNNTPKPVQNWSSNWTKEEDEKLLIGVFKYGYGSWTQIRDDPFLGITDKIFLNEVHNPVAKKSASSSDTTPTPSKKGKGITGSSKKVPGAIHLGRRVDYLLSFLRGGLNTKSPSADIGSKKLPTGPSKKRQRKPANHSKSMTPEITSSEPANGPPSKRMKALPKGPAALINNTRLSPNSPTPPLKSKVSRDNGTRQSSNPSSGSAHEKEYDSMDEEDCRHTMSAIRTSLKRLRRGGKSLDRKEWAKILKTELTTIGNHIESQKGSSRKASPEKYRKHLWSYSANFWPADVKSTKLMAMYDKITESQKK

Protein translocase subunit SecA (Escherichia coli (strain K12)), sequence (P10408 whole entry): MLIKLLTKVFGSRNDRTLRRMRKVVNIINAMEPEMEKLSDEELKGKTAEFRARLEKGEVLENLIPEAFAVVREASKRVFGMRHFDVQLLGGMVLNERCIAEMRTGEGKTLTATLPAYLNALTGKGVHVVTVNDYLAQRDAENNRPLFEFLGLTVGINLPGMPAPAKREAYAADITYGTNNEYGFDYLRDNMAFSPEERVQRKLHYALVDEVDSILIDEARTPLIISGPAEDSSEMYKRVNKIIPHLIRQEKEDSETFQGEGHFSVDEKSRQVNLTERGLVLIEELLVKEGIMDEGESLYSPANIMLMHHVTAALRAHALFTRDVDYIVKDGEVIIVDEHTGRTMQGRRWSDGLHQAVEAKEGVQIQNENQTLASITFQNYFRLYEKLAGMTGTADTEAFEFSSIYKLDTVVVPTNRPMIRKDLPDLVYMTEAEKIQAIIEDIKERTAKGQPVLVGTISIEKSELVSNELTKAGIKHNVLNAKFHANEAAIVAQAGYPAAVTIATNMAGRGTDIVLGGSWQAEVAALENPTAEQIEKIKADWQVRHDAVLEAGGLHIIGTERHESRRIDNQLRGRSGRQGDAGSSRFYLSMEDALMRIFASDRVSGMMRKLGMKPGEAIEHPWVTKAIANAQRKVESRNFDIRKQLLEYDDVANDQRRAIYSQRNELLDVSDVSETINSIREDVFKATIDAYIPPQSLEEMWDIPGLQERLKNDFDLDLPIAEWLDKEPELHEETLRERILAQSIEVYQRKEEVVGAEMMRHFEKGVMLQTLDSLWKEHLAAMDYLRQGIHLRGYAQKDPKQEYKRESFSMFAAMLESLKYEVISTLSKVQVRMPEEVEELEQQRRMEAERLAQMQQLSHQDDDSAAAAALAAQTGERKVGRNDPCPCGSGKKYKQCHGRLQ

Cn1cccc1C(=O)N1CC[C@H]2C[C@@H](c3ccncn3)O[C@@H]2C1
Percent Effect [1]: -5.79%
Percent Effect [2]: 13.5%
Percent Effect [3]: 3.37%
Percent Effect [4]: -2.88%
Percent Effect [5]: -0.684%
Percent Effect [6]: 6.69%
Percent Effect [7]: 14.6%
Percent Effect [8]: 2.31%
Percent Effect [9]: 4.32%
Percent Effect [10]: 5.13%
Percent Effect [11]: -0.0971%

Cc1nc(N2CCCC2)nc2c1CCN(C(=O)CC1CC1)CC2
Percent Effect [1]: -4.09%
Percent Effect [2]: 20%
Percent Effect [3]: -2.46%
Percent Effect [4]: 4.72%
Percent Effect [5]: 2.75%
Percent Effect [6]: -7.22%
Percent Effect [7]: 16.1%
Percent Effect [8]: 9.15%
Percent Effect [9]: -2.12%
Percent Effect [10]: 10.3%
Percent Effect [11]: -11%

NCc1cnn(-c2ccccc2C(=O)NCc2ccncc2)c1
Percent Effect [1]: -3.81%
Percent Effect [2]: 6.76%
Percent Effect [3]: 13.5%
Percent Effect [4]: -2.83%
Percent Effect [5]: -2.96%
Percent Effect [6]: -0.232%
Percent Effect [7]: 6.08%
Percent Effect [8]: 6.53%
Percent Effect [9]: 3.23%
Percent Effect [10]: 11.7%
Percent Effect [11]: -5.06%

CCc1cnc(N2CC3(CCN(C(=O)c4ccoc4)C3)C2)nc1
Percent Effect [1]: -7.71%
Percent Effect [2]: -10.4%
Percent Effect [3]: 3.45%
Percent Effect [4]: 3.13%
Percent Effect [5]: -2.46%
Percent Effect [6]: 5.52%
Percent Effect [7]: 9.65%
Percent Effect [8]: 8.56%
Percent Effect [9]: -2.15%
Percent Effect [10]: -1.24%
Percent Effect [11]: -0.64%

CN(C)C(=O)CO[C@@H]1CC[C@H]2[C@H]1OCCN2C(=O)C1CCOCC1
Percent Effect [1]: -1.1%
Percent Effect [2]: 2.7%
Percent Effect [3]: -6.25%
Percent Effect [4]: -1.21%
Percent Effect [5]: -3.52%
Percent Effect [6]: 2.08%
Percent Effect [7]: 13.8%
Percent Effect [8]: 21%
Percent Effect [9]: 9.9%
Percent Effect [10]: 8.54%
Percent Effect [11]: 2.17%

O=C(NCc1cccnc1-n1cccn1)C1CC(=O)N(CC2CC2)C1 (stereo unspecified)
Percent Effect [1]: 1.42%
Percent Effect [2]: -2.6%
Percent Effect [3]: 12.9%
Percent Effect [4]: -3.81%
Percent Effect [5]: -3.43%
Percent Effect [6]: 7.37%
Percent Effect [7]: 2.99%
Percent Effect [8]: 18.6%
Percent Effect [9]: -0.952%
Percent Effect [10]: -2.35%
Percent Effect [11]: -13.5%

O=c1cc(Cn2ccnc2)nc2n1CCCN(Cc1ccsc1)C2
Percent Effect [1]: -4.06%
Percent Effect [2]: 4%
Percent Effect [3]: 0.478%
Percent Effect [4]: 7%
Percent Effect [5]: -5.7%
Percent Effect [6]: -6.51%
Percent Effect [7]: 13.3%
Percent Effect [8]: -7.79%
Percent Effect [9]: 7.41%
Percent Effect [10]: 5.13%
Percent Effect [11]: -8.3%

O=c1oc(-c2ccc(F)cc2)nn1CN1CCN(C2CCCC2)CC1
Percent Effect [1]: -3.25%
Percent Effect [2]: 18.2%
Percent Effect [3]: 2.12%
Percent Effect [4]: -0.647%
Percent Effect [5]: -2.25%
Percent Effect [6]: -3.56%
Percent Effect [7]: 7.6%
Percent Effect [8]: -3.58%
Percent Effect [9]: 9.71%
Percent Effect [10]: 19.5%
Percent Effect [11]: -6.38%

Fc1cccc(CN2CCC(c3n[nH]c4ncccc34)CC2)c1F
Percent Effect [1]: -3.7%
Percent Effect [2]: 9.46%
Percent Effect [3]: 25.8%
Percent Effect [4]: 6.41%
Percent Effect [5]: 7.71%
Percent Effect [6]: -1.16%
Percent Effect [7]: 18.2%
Percent Effect [8]: 18.6%
Percent Effect [9]: 3.23%
Percent Effect [10]: 14.3%
Percent Effect [11]: -10.6%

Cn1cccc1C(=O)N[C@@H]1CN(CC2CC2)[C@@H]2COC[C@@H]21
Percent Effect [1]: -2.02%
Percent Effect [2]: 5.33%
Percent Effect [3]: -1.14%
Percent Effect [4]: 25.9%
Percent Effect [5]: -7.14%
Percent Effect [6]: -54.7%
Percent Effect [7]: -2.73%
Percent Effect [8]: -2.91%
Percent Effect [9]: 1.04%
Percent Effect [10]: 7.5%
Percent Effect [11]: -7.28%

CC(C)c1n[nH]c(C2CN(Cc3nnc(C4CC4)o3)CCO2)n1 (stereo unspecified)
Percent Effect [1]: -2.46%
Percent Effect [2]: 0%
Percent Effect [3]: 9.78%
Percent Effect [4]: -2.59%
Percent Effect [5]: -3.87%
Percent Effect [6]: -8.37%
Percent Effect [7]: 6.47%
Percent Effect [8]: 27.6%
Percent Effect [9]: -5.42%
Percent Effect [10]: -11.4%
Percent Effect [11]: -1.54%
